Consider 14 compounds from PubChem BioAssay.

Molecules are shown by their SMILES. Active and inactive are the calls of the source.

Experiment [1] concerns Plasmodium falciparum Sir2 (PF13_0152, Sir2A). Nature of the experiment: Plasmodium falciparum Sir2A binding compounds – biochemical, small-molecule microarray, 635 nm fluorescence, primary screen (AID 1098).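 Further: score merges spot fluorescence intensity with its signal-to-noise ratio.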 To be noted: fluorescence 635 nm, higher = more signal.
A short description of experiment [2]: probe aDKK1 binding to arrayed compounds – biochemical, biotinylated probe, 635/667 nm fluorescence, primary screen (AID 1099).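 Further: score merges 667nm spot fluorescence with signal to noise across triplicate slides; reference of the scale not given here.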 To be noted: small-molecule microarray, higher = more signal.
Experiment [3] in a line: probe aCHRDL2 binding to arrayed compounds – biochemical, biotinylated probe, 635/667 nm fluorescence, primary screen (AID 1100). As to conditions: small-molecule microarray, higher = more signal.
Experiment [4] in a line: change in splice reporter luminescence, either direction, cell-based, HEK293, spliceosome inhibition project, primary screen (AID 1101).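 Further: HEK293 cells carrying a splicing-competent luciferase reporter gene; test concentration not given here.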 As to conditions: HEK293 splicing luciferase reporter, 24 h, higher = more signal, called active from +8 up or from −8 down. Background: Reporter assays use an easily measured gene product as a stand-in for the process of interest.
For experiment [5], the target named is Fibroblast growth factor 10 (Homo sapiens) (UniProt O15520). Nature of the experiment: compounds binding fibroblast growth factor 10 – biochemical, small-molecule microarray, 635 nm fluorescence, primary screen (AID 1102). To be noted: FGF10 binding, fluorescence 635 nm, higher = more signal.
Fibroblast growth factor 10 (Homo sapiens), sequence (O15520 whole entry, looked up): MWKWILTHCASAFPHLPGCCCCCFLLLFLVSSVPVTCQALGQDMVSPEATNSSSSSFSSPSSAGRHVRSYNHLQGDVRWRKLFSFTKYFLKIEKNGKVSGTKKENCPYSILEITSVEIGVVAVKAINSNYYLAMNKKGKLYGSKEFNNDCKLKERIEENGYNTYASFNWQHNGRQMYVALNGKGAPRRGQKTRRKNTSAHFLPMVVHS
Experiment [6] has as its system glycogen synthase kinase-3 (GSK3A per assay name; protocol says GSK3B). Briefly: compounds binding glycogen synthase kinase-3 – biochemical, small-molecule microarray, 635 nm fluorescence, GSK3A, primary screen (AID 1103). Further: the record names both GSK3A and GSK3B. As to conditions: fluorescence 635 nm, higher = more signal.
The target of experiment [7] is Epidermal growth factor receptor (Homo sapiens) (UniProt P00533). Briefly: compounds binding epidermal growth factor receptor – biochemical, small-molecule microarray, 635 nm fluorescence, primary screen (AID 1104).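 Further: score merges 667 nm emission intensity with spot signal to noise over triplicate slides.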 As to conditions: EGFR binding, higher = more signal.
Epidermal growth factor receptor (Homo sapiens), sequence (P00533 whole entry, looked up): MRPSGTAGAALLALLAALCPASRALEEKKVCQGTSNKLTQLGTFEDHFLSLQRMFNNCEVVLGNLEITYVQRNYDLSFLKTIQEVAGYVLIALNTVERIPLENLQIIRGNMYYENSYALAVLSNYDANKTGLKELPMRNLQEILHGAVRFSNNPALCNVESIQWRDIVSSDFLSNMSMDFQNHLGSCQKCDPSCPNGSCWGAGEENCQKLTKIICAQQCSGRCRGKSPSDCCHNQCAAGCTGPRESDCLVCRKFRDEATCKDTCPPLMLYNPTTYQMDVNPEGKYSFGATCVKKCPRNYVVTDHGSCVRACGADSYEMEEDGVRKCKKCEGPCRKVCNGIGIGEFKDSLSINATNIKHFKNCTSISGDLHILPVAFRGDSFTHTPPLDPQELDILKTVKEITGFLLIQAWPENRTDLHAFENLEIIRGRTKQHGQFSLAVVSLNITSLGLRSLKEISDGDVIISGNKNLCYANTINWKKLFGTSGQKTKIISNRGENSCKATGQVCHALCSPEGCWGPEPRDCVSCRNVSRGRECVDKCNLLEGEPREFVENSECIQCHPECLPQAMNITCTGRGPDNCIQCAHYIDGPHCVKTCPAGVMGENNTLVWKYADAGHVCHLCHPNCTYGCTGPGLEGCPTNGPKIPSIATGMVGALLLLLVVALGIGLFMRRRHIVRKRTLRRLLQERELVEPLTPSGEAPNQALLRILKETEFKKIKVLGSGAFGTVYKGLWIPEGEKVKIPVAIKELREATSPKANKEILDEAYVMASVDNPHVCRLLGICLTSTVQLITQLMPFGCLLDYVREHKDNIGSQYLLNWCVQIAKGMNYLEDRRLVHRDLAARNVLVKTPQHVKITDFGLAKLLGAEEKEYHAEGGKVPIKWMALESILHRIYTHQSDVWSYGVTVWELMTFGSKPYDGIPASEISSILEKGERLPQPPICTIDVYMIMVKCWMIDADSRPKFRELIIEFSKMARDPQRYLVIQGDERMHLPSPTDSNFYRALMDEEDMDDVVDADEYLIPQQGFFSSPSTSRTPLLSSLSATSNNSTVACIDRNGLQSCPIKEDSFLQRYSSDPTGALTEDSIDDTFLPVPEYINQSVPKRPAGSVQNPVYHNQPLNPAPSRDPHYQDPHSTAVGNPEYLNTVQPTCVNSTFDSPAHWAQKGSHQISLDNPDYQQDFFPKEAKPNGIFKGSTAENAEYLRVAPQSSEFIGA
Experiment [8] has as its target Follistatin-related protein 3 (Homo sapiens) (UniProt O95633). Briefly: compounds binding follistatin-related protein 3 – biochemical, small-molecule microarray, 635 nm fluorescence, primary screen (AID 1105).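 Further: score merges emission near 667 nm and signal to noise per printed spot across three slides.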 As to conditions: FSTL3 binding, higher = more signal.
For experiment [9], the target named is Dickkopf-related protein 1 (Homo sapiens) (UniProt O94907). Briefly: small molecules binding DKK1 protein – biochemical, small-molecule microarray, 635 nm fluorescence scan, primary screen (AID 1106).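 Further: score merges emission near 667 nm with signal to noise over three replicate slides.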 As to conditions: higher = more signal.
Dickkopf-related protein 1 (Homo sapiens), sequence (O94907 whole entry, looked up): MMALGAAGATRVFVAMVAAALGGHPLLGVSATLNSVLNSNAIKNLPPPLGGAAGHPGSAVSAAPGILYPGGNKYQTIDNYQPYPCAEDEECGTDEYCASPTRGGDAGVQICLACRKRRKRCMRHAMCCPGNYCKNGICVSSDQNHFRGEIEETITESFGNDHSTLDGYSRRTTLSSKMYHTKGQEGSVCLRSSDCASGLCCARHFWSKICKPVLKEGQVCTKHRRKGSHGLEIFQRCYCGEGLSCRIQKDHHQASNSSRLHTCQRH
The subject of experiment [10] is Inhibin beta A chain (activin A). Briefly: small molecules binding activin A – biochemical, small-molecule microarray, 635 nm fluorescence scan, primary screen (AID 1107).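 Further: mouse activin A protein probed at 4.33 µg/mL on printed slides; score merges bound-protein fluorescence near 667 nm with spot signal-to-noise.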 As to conditions: INHBA, higher = more signal.

Follistatin-related protein 3 (Homo sapiens), sequence (O95633 whole entry, looked up): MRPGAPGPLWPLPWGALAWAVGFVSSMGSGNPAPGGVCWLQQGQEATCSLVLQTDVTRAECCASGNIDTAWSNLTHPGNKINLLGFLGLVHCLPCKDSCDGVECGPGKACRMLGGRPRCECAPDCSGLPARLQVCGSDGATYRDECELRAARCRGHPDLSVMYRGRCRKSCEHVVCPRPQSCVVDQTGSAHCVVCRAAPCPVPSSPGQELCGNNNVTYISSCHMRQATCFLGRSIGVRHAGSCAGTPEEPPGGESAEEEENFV

As to `CCOC(=O)C[C@H]1[C@H](OC(=O)Cc2ccc3c(c2)OCO3)[C@@H](NC(=O)c2ccccc2)c2cc(OCCCO)ccc2N1C(=O)Cc1ccc(OC)cc1`, the composite z-score is -0.1 in [1]; -0.386 in experiment [2]; -0.167 in experiment [3]; 0.236 in [5]; 0.227 in experiment [6]; 0.237 in experiment [7]. The composite z-score is 0.339 in experiment [8], 0.0486 in experiment [9] and -0.296 in [10]. For the same compound, the z-score in experiment [4] was -2.62 (inactive).

On to `COC(=O)[C@H](Cc1ccc(O)cc1)N1CC2=CCCC=C[C@@H]2[C@H]1[C@H](O)Cc1ccccc1`, for which the composite z-score in experiment [1] was 0.751; in [2] it was -0.301; in [3], -0.538; in experiment [5], 0.477; in experiment [6], -0.159; in experiment [7], 0.72. In addition, the composite z-score in experiment [8] worked out at 0.255; in [9] it was 0.0139; in experiment [10], 0.493. The z-score in [4] is -1.07 (inactive).

On to `C=C(CC1([C@@H](NP(=O)(c2ccccc2)c2ccccc2)[C@H]2C[C@@H]2CCN(C(=O)OCC)S(=O)(=O)c2ccc(C)cc2)CC1)c1ccccc1`, for which the composite z-score in [1] worked out at 0.827; in experiment [2] it was 1.31; in experiment [3], 1.23; in experiment [5] it was 0.429; in experiment [6], 0.288; in experiment [7], 0.0577. Besides, the composite z-score in [8] was 0.748; in experiment [9], -0.636; in experiment [10] it was 1.17. Also, the z-score in experiment [4] is -2.39 (inactive).

For `CC(C)N1CC=CC23O[C@@H]4C=CCCOC(=O)C4[C@H]2C(=O)N(CCCCCO)[C@@H]3C1=O` (stereo not given in full), the composite z-score was 1.58 in experiment [1]; -0.188 in [2]; 0.317 in [3]; -0.347 in experiment [5]; -1.26 in experiment [6]; -0.575 in experiment [7]. Also, the composite z-score in [8] was -0.749; in experiment [9], -1.06; in experiment [10], 0.559. In experiment [4], the z-score is -0.0254 (inactive).

`COc1ccc(CCNC(=O)[C@@]2(Sc3ccc(C)cc3)CC(=O)N(C(C)C)[C@@H]2c2ccc(CO)cc2)cc1`: the composite z-score in [1] was 1.41; in experiment [2], 0.0055; in experiment [3], 0.983; in experiment [5], -0.855; in [6] it was -0.897; in experiment [7] it was -2.03. For the same compound, the composite z-score in [8] is -1.45; in experiment [9], -2; in experiment [10], -0.87. Besides, in experiment [4], the z-score was 0.239 (inactive).

In the case of `C#CCN([C@H](/C=C/C1CC1)[C@@H](O)Cc1ccccc1)[C@@H](Cc1ccccc1)C(=O)OC`, the composite z-score in [1] was -0.135; in [2], -0.281; in [3], 0.0495; in experiment [5], -0.351; in experiment [6], -0.604; in experiment [7] it was -0.215. Also, the composite z-score was 0.232 in experiment [8], -0.0707 in [9] and 0.858 in experiment [10]. In experiment [4], the z-score is -0.606 (inactive).

Turning to `C[N+](C)(C)CCCCCCNC(=O)[C@@H]1C[C@@H]2C(=O)N[C@@H](Cc3ccccc3)C(=O)N2[C@@H]1c1ccc(O)cc1`, the composite z-score in experiment [1] is 1.61; in experiment [2], -0.409; in [3], -0.578; in experiment [5], 1.21; in [6], 0.89; in experiment [7], 0.776. The composite z-score in experiment [8] was 1.48; in [9] it was 0.92; in experiment [10], 0.633. Also, the z-score in experiment [4] is 0.372 (inactive).

Turning to `CN1C(=O)[C@]2(CCS(=O)(=O)c3ccccc3)N=C(c3ccc(OCCCO)cc3)O[C@@H]2c2ccccc21`, the composite z-score in experiment [1] was 1.38; in experiment [2] it was 0.0991; in [3] it was 0.89; in experiment [5], 0.458; in experiment [6], 1.33; in experiment [7], -0.0528. For the same compound, the results for the composite z-score in experiment [8], in experiment [9] and in [10] were 0.669, 0.367 and 0.3, respectively. In addition, the z-score in experiment [4] was -0.674 (inactive).

As to `CC(C)C[C@@H]1NC(=O)[C@H]2C[C@@H](C(=O)NCCCCCNC(=O)CS)[C@@H](c3ccc(O)cc3)N2C1=O`, the composite z-score in experiment [1] is 1.56; in experiment [2], -0.0363; in experiment [3], 0.203; in experiment [5], 1.08; in experiment [6] it was 1.33; in [7] it was 0.521. Moreover, the composite z-score in [8] was determined as 0.848; in [9], 1.01; in experiment [10], 0.0563. In addition, the z-score in experiment [4] is 0.0983 (inactive).

On to `CCCC[C@@H](O)C1=C(COC)Cn2c(=O)n(-c3ccccc3)c(=O)n2[C@H]1CO`, for which the composite z-score in experiment [1] is -0.0092; in experiment [2], -0.399; in experiment [3], -0.318; in experiment [5], 0.035; in [6], 0.0617; in experiment [7], -0.464. Besides, the composite z-score in experiment [8] is -0.0013; in experiment [9], -0.184; in [10], 0.749. Also, in [4], the z-score is -0.446 (inactive).

With `C=CCC(OC(C)=O)[C@@H]1[C@@H](N(Cc2cccc3ccccc23)C(=O)c2ccc(-c3ccccc3)cc2)c2cc(OCCCO)ccc2N1C(=O)c1ccc2ccccc2n1` (stereo not given in full), the composite z-score in experiment [1] is 0.0273; in [2], 0.052; in [3], 0.265; in [5], 0.186; in experiment [6], 0.159; in [7], -0.0618. Moreover, the composite z-score in [8] was found to be 0.389; in [9], 0.19; in experiment [10], 1.31. The z-score in experiment [4] is -0.395 (inactive).

With `CCCC[C@H]1OB(O)C[C@H]2C1=C(C)C[C@H]1C(=O)C=CC(=O)[C@H]12`, the composite z-score in experiment [1] is 0.559; in [2], -0.257; in [3] it was -0.722; in experiment [5], 0.845; in experiment [6] it was 0.827; in experiment [7], 0.475. In addition, the composite z-score was determined as 0.799 in experiment [8], 0.664 in [9] and 0.852 in experiment [10]. Besides, the z-score in experiment [4] is 1.04 (inactive).

As to `[N-]=[N+]=NCc1ccccc1[C@@H]1OC(c2ccc(OCCCO)cc2)=N[C@]1(Cc1ccccc1)C(=O)NCc1ccccc1`, the composite z-score in [1] is 0.869; in [2], -0.0406; in [3], 0.996; in experiment [5], 0.769; in [6], 0.113; in [7], 0.131. Besides, the composite z-score in experiment [8] is 0.529; in experiment [9], -0.154; in [10], 0.656. The z-score in experiment [4] is -1.29 (inactive).

For the compound `O=C1C2C=CC(C(O)c3ccc([N+](=O)[O-])cc3)N(Nc3ccccc3)C2C(=O)N1c1ccccc1` (stereo not given), the composite z-score is 1.32 in experiment [1]; 0.3 in experiment [2]; 0.585 in experiment [3]; 0.466 in [5]; 0.273 in experiment [6]; -0.0215 in experiment [7]. For the same compound, the results for the composite z-score in experiment [8], in [9] and in experiment [10] were 0.481, -0.521 and 0.87, respectively. For the same compound, in experiment [4], the z-score is 4.07 (inactive).
